In PubChem BioAssay (NCI):
About 83,000 compounds went through this panel and 20% of them were active in at least one assay; those are over-represented in the sample as a whole.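 Note: values are percent growth. 100 is the growth of untreated cells, values between 100 and 0 indicate rising inhibition; between -100 and 0 indicates cell death.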 A number with no mark means an inactive call. Active and inactive are the calls of the source.

tested on: CAKI-1 renal; assay: NCI-60 one-dose screen, 48 h (100 = growth as untreated, 0 = no growth, -100 = all killed); details: 1 µM
Protocol: Growth inhibition of the CAKI-1 human tumor cell line is measured as a screen for anti-cancer activity. Cells are grown in 96 well plates and exposed to the test compound for 48 hours. Compounds are tested at a single concentration, which is 10^-5 M for most compounds. The reported endpoint is percent growth (GI% or GIPRCNT), where numbers from 0 - 100% represent growth inhibition, and numbers from -100% - 0 represent cell death. For example, a value of 40 represents 60% growth inhibition. A value of 0 means no net growth occurred over the course of the experiment. A value of -40 indicates 40% of cells at the beginning of the experiment died by the end of the experiment. A value of -100 means all cells are dead at the end of the experiment.
NCI-60 Human Tumor Cell Lines Screen was performed using the standard one-dose NCI protocol, which is described in more detail at https://dtp.cancer.gov/discovery_development/nci-60/default.htm.
Compounds with GIPRCNT values below 10 were considered active. Activity score was based on GIPRCNT using the following formula: […]
Score is 0 for GIPRCNT values of 100 or above, 50 for GIPRCNT values of 0, and 100 for GIPRCNT values of -100.

| SMILES | growth [%] |
| --- | --- |
| CC/C(=C(/c1ccc(O)cc1)c1ccc(OCCN(C)C(=O)COCCOCCNC(=O)Cc2ccc3c(c2)CN([C@@H]2CCC(=O)NC2=O)C3=O)cc1)c1ccccc1 | 99.8 |

same assay, conditions: 10 µM

| SMILES | growth [%] |
| --- | --- |
| CC/C(=C(/c1ccc(O)cc1)c1ccc(OCCN(C)C(=O)COCCOCCNC(=O)Cc2ccc3c(c2)CN([C@@H]2CCC(=O)NC2=O)C3=O)cc1)c1ccccc1 | 101 |

same assay, conditions: 10 µM unless noted

| SMILES | growth |
| --- | --- |
| Cc1cccc(-c2ccccc2Oc2ccc3nnc(Cl)n3n2)c1 | 92.2% |
| O=C(COc1ccc(/C=C2/C(=O)Nc3ccc(Cl)cc32)cc1)Nc1ccc(Br)cc1 | -73% (active) |
| CCC(=O)c1cc(C(=O)OC)c2ccc3c4ccccc4ccc3n12 | 42.7% |
| ClC(Cn1ncc2c(Nc3cccc(Br)c3)nc(SCCN3CCOCC3)nc21)c1ccc(Br)cc1 (stereo not given) | -28% (active) |
| Fc1ccc(Nc2nnc(-c3c[nH]c4ccccc34)o2)cc1 | 67.8% |
| COc1sc(/C=N/NC(=O)c2[nH]c3ccc(Br)cc3c2-c2ccccc2)cc1Br | 15.2% |
| COc1ccc(/C=C/c2nc3ccccc3n3c(-c4cccc([N+](=O)[O-])c4)nnc23)cc1 | -91.1% (active) |
| COc1ccc(NC(=O)NN2C(=O)c3ccccc3N(C)C2c2ccc(OC)cc2)cc1 (stereo not given) | 92.7% |
| COc1ccc2[nH]c(O)c(N=Nc3nc(-c4ccc(C#N)cc4)cs3)c2c1 | 35.4% |
| Nc1nn2c(-c3cc4ccccc4oc3=O)ccnc2c1N=Nc1ccccc1 | 81.8% |
| COc1ccc(NC(=O)CSc2nnc(-c3ccc(-c4nc5ccc(Cl)cc5[nH]4)cc3)o2)cc1 | 8.1% (active) |
| COc1ccc(NC(=O)Nc2nc3ccc([N+](=O)[O-])cc3s2)cc1 | 13.9% |
| COc1c(B(O)O)cc(F)cc1-c1nc2c(F)cc3[nH]ncc3c2c2c1CCCC2 | 0.122% (active) |
| CC1=C(C(=O)Nc2ccccc2)C(c2cccc3ccccc23)n2c(nc3ccccc32)N1 (stereo not given) | 5.8% (active) |
| c1n[nH]cc1-c1nc2ccc3cn[nH]c3c2c2c1CCCC2 | 39.2% |
| Clc1ccc(-c2nc3c4c(-c5ccccc5)c(-c5ccccc5)n(Cc5ccccc5)c4ncn3n2)cc1 | -20.1% (active) |
| COc1cc(CNC(=O)C[C@H](C)CCC=C(C)C)ccc1OCc1cn(-c2ccccc2F)nn1 | 55.1% |
| O=C(Nc1nc2ccccc2s1)Nc1ccccc1Cl | 45.2% |
| CCN1CCN(Cc2ccc(C(=O)Nc3cccc(Nc4ccc5c(OC)cccc5n4)c3)cc2C(F)(F)F)CC1 | -98.3% (active) |

| SMILES | growth |
| --- | --- |
| FC(F)(F)c1cc2c(Cl)ncnc2n1CCN1CCOCC1 | 75% |
| O=C(CSc1nc2sc3c(c2c(=O)n1-c1ccc(Cl)cc1)CCCC3)NNC(=O)c1ccc(F)cc1 | 73.1% |
| Cc1oc(-c2ccccc2)nc1CN[C@@H]1C[C@@H]2C[C@H]([C@H]1C)C2(C)C | 44.5% |
| Cc1ccc(C(=O)Nc2cc(-c3ccncc3)cc(C(F)(F)F)c2)cc1C#Cc1cnc2cccnn12 | 40.8% |
| O=C(CSc1nc2c(c(=O)[nH]1)CCCC2)Nc1ccccc1C(=O)O | 89.5% |
| Cc1nn(-c2ccccc2)c2ncn(CC(=O)N/N=C/c3ccccc3O)c(=O)c12 | 39.1% |
| O=CNc1ccc(-n2cnc3cc(-c4ccc(O)cc4)ccc32)cc1 | 87.3% |
| COc1ccc(-c2cc(-c3cc(OC)c(OC)c(OC)c3)[nH]c(=O)c2C#N)cc1 | 47% |
| NC(=O)c1ccc(-c2ccc3ncnc(N4CCc5cc(F)c(Cl)cc54)c3c2)cn1 | 31.1% |
| N#Cc1c(-c2ccc(F)cc2)nc(SCc2ccc(F)cc2)nc1N1CCNCC1 | -80.1% (active) |
| CCOc1ccccc1[C@H]1C(C(=O)c2ccc(Cl)cc2)C2(N[C@@H]1c1ccccc1)C(=O)Nc1ccc(Cl)cc12 (stereo not given in full) | 18.5% |
| Cc1ccc(C2CC(c3ccc(NC(=O)Nc4ccccc4)cc3)=NN2c2ccc(S(C)(=O)=O)cc2)cc1 (stereo not given) | 5.74% (active) |
| COc1ccc(N=Nc2c(N)nn3c(N)c(C#N)c(-c4ccccc4)nc23)cc1 | 15.9% |
| COc1ccc(C(=O)C[n+]2cccc3c4ccccc4ccc32)cc1 | 79% |
| COc1ccc(-c2nc3ccc(-c4nnc(SCC(=O)Nc5ccc(/C(C)=N\O)cc5)o4)cc3[nH]2)cc1 | 96.1% |
| O=C1Nc2cc(-c3ccc(NS(=O)(=O)c4ccc(F)c(Cl)c4)cc3)ccc2/C1=C/c1ccc[nH]1 | 33% |
| N#Cc1c(-c2ccc(F)cc2)nc(SCc2ccccc2)nc1N1CCNCC1 | -95.3% (active) |
| O=C1Nc2ccc(F)cc2/C1=C/C(=O)c1cc2ccccc2oc1=O | 88.8% |
| Cc1ccccc1NC(=O)c1cccc(NC(=O)CCl)c1 | 74.5% |
